# Source: PubChem BioAssay (National Center for Advancing Translational Sciences (NCATS))
# The list is not random: actives were taken first. Their share in the collection is about 19%.
# DT40 TDP1 no CPT – qHTS for Inhibitors of human tyrosyl-DNA phosphodiesterase 1 (TDP1): qHTS in cells in absence of CPT; AID 686978, 2013; DT40 Tdp1-/- hTDP1 cells, no CPT, ATP luminescence, 48 h; Potency, µM (series often up to 46.2 µM), without a hit: at the highest dose activity change, negative = growth inhibition, actives largely listed as inhibitors; 420,000 tested, 15% active; also: potency is read from the fitted curve at half-maximal effect; nearly all actives have a fitted effect of over 55% in size
#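 Stably hTDP1-transfected Tdp1-null chicken DT40 cells were treated with library compounds minus camptothecin and grown for at least 48 hr at 37 °C, after which cellular ATP was quantified by luminescence.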
# HT1080-NT tox – kills 2HG-producing HT-1080-NT fibrosarcoma cells; AID 686970; 360,000 tested, 1.6% active; HT-1080-NT fibrosarcoma viability, CellTiter-Glo ATP luminescence, 48 h; Potency, µM (titrated, usually from 46.1 µM), inactives show at the highest dose activity, negative = less viability, hits mostly cytotoxic;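 also: NT is the 2HG producing partner of a matched IDH1 knockdown line; potency is read from the fitted curve at half-maximal effect; 0% = DMSO-treated cells and -100% = media-only wells without cells; nearly all actives have a fitted effect of over 55% in size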
#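 Compounds were tested in concentration-response format on HT-1080-NT cells for 48 hours at 37 degrees C. Cell viability came from CellTiter-Glo luminescence; curves were classified by r2, response magnitude and activity.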
# ELG1 repair inh – inhibitors of ELG1-dependent DNA repair in HEK293T cells; HEK293T ELG1-luciferase reporter, luminescence, 16 h; DNA damage induced by 5-fluorouridine; Potency, µM (series often up to 46.1 µM), without a hit: top-dose activity change, negative = inhibition, actives largely listed as inhibitors; 330,000 tested, 2.3% active; AID 504467; also: potency is read from the fitted curve at half-maximal effect; nearly all actives have a fitted effect of over 55% in size
#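 Reporter activity after DNA damage by 5-fluorouridine is monitored. Compound-treated cells incubate 16 hr at 37 °C, then ONE-Glo is added for 30 min before luminescence reading.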
# HT1080 IDH1KD tx – kills HT-1080 cells with IDH1 knockdown | Potency, µM (titrated, usually from 46.1 µM), for inactives: at the top dose activity, negative = toxicity, usual class: cytotoxic | HT-1080 IDH1 knockdown viability, ATP luminescence, 48 h | 360,000 tested, 2% active | AID 686971;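 also: potency is read from the fitted curve at half-maximal effect; 0% = DMSO wells and -100% = cell-free medium wells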
#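 IDH1KD HT-1080 cells, 750/well, RPMI + 5% FBS; compound pinned after 2 h settling; 48 h, 37 °C; CellTiter-Glo luminescence; % activity normalised to DMSO and no-cell wells; curves fitted, classed by r2 and efficacy.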
# IL1B secr inh – inhibitors of inflammasome signaling (IL-1 beta secretion). THP-1 LPS/ATP IL-1B secretion, AlphaLISA, 16 h; active compounds read low. activity change, % at 57.5 µM. 360,000 tested, 4.7% active. AID 743279; in the data active = activity change below about -50%; inconclusive = mostly about -30% to -49%
#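 THP-1 cells pretreated 1 hr with compounds (up to 57.5 uM final), then stimulated with LPS (250 ng/mL final) plus ATP (1.25 mM final); secreted IL-1B measured by AlphaLISA after 16 hr, decreased signal indicating inhibition.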
# DT40 TDP1 CPT – DT40-hTDP1 cell growth loss with CPT. 420,000 tested, 12% active. AID 686979. Potency, µM (highest dose often 46.2 µM), for the others: top-dose activity change, negative = growth inhibition, most hits filed as inhibitors. chicken DT40 Tdp1-/-;hTDP1 cells + 20 nM CPT, ATP luminescence, 48 h; also: potency is read from the fitted curve at half-maximal effect; nearly all actives have a fitted effect of over 55% in size
#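 Chicken DT40 Tdp1-/- cells stably complemented with human TDP1 were seeded at 400 cells/well in medium containing 20 nM camptothecin, exposed to pin-transferred compounds, and grown at 37 °C for at least 48 hr. Viability was read as ATP luminescence.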
# * hit, by the source's call; u = inconclusive; x = not tested or not shown; [ ] = dose if it differs, or a comment. Unless noted, calls follow the shape of the dose curve; as a rule, active = well fitted curve in the direction sought with a large enough effect; inconclusive = small, poorly fitted or top-dose-only effect, or another doubt; inactive = no such curve, though single readings can be large; an effect the other way counts as inactive or inconclusive. Unless noted, % is scaled to controls: 0 for no effect and ±100 for the full control effect.
SMILES,DT40 TDP1 no CPT,HT1080-NT tox,ELG1 repair inh,HT1080 IDH1KD tx,IL1B secr inh,DT40 TDP1 CPT
Cc1ccc(NC(=O)CN2C(=O)CN=C(c3ccccc3)c3ccccc32)cc1Cl,u,x,x,x,x,23µM*
COc1ccc(CN2CCN(C(=O)COc3ccccc3)CC2)c(OC)c1,u,x,x,x,x,-25%
O=C(C[N+]12CCC(CC1)C(CO)C2)c1ccc([N+](=O)[O-])cc1 (centres undefined),u,2%,9.2µM*,1%,3,-29%
CC(=O)OC1C(=O)[C@]2(C)C(O)CC3OC[C@]3(OC(C)=O)C2[C@@H](OC(=O)c2ccccc2)[C@]2(O)CC(O)C(C)=C1C2(C)C (some centres undefined),3.7µM*,x,x,x,x,u
CC12CCC3c4ccc(OP(=O)(N5CC5)N5CC5)cc4CCC3C1CCC2=O (centres undefined),13µM*,11%,x,8%,40,15µM*
COc1ccc(-c2cnnn2-c2ccc(NC(=O)c3ccc(S(=O)(=O)N(C)C)cc3)cc2)cc1,18µM*,x,x,x,x,21µM*
OC[C@@H](O)[C@H]1O[C@@H]2O[C@@H](C(Cl)(Cl)Cl)O[C@@H]2[C@H]1O,-23%,x,x,x,x,0%
Clc1ccc2c(c1)C(c1ccccc1Cl)=NCc1nnc(N3CCN(CCOc4ccccc4)CC3)n1-2,16µM*,u,u,u,u,21µM*
NC(=O)c1ccc(NC(=O)c2cccn(Cc3ccccc3)c2=O)cc1,u,x,x,x,x,-4%
COCC#CCN1CCCCC1c1cccnc1 (centres undefined),-6%[9.04 µM],x,x,x,x,15%[9.04 µM]
CC[C@]1(C(=O)OC)[C@H]2C(=O)N(Cc3ccccc3)C(=O)[C@H]2[C@H]2CN=C(SCc3ccc(C)cc3)N21,18µM*,0%,-12%,2%,19,u
CCCCOc1ccc(C(=O)NCC(=O)N2CCN(C/C=C/c3ccccc3)CC2)cc1,16µM*,-10%,x,-18%,23,u
N#CC1c2ccccc2-n2nncc2CN1Cc1cc(Cl)cc(Cl)c1 (centres undefined),1.8µM*,8.2µM*,x,6.5µM*,-102*,1.6µM*
Cc1nc2ccccc2c(=O)n1-c1ccccc1Cl,24µM*,x,x,x,x,u
O=C(NCCN1CCOCC1)c1ccc(Cl)nc1Cl,-2%,-7%,14%,-2%,-9,-8%
CN1CC[C@]23c4c5ccc(O)c4O[C@H]2[C@@H](O)CC[C@H]3[C@H]1C5,8%[92.5 µM],x,x,x,x,-5%[92.5 µM]
CCCCCCCCCCCCCCCCOC[C@@H](O)COP(=O)([O-])OCC[N+](C)(C)C,0%[4.12 µM],x,x,x,x,-15%[4.12 µM]
COC(=O)C1=C(c2ccc(F)cc2F)C[C@@H]2CC[C@H]1N2C(=O)N1CCCC1,8.2µM*,13%,4%,2%,21,u
CSc1cccc(NP2(=O)OCC(C)([N+](=O)[O-])CO2)c1 (centres undefined),-28%,-2%,x,2%,1,u
COc1cccc(/C=C/c2nc(S(=O)(=O)c3ccccc3)c(N3CCC(C(N)=O)CC3)o2)c1,u,1%,x,2%,-15,u
O=C(Oc1ccnc2cc(Cl)ccc12)N1CCOCC1,u,-1%,-5%,-1%,-19,-22%
C[C@]12C=CC(=O)C=C1CC[C@@H]1[C@@H]2CC[C@]2(C)OC(=O)CC[C@@H]12,-9%,x,x,x,x,-19%
CN(C)C(=O)Oc1ccc(OC(=O)N(C)C)cc1,-26%,10%,u,10%,-1,-9%
CC(C)c1ccc(N2C(=O)NC(=O)/C(=C/C=C/c3ccco3)C2=O)cc1,4.6µM*,21%,u,u,u,5.2µM*
C=C1C(=O)OC2CC3(C)OC3CCC(C)=CC(OC(C)=O)C12 (centres undefined),2.6µM*,-17%,x,15µM*,-100*,2.3µM*
SMILES,DT40 TDP1 no CPT,HT1080-NT tox,ELG1 repair inh,HT1080 IDH1KD tx,IL1B secr inh,DT40 TDP1 CPT
Cc1ccccc1-n1c(/C=C/c2ccccn2)nc2ccccc2c1=O,23µM*,-26%,u,-5%,-53*,18µM*
CC1(C)C2([N+](=O)[O-])CN3CC1([N+](=O)[O-])CN(C2)C3c1ccccn1 (centres undefined),0%,10%,10%,4%,20,6%
C=CC[C@@H](CC(=O)N[C@H](CO)Cc1ccccc1)C(=O)NCCOC(=O)[C@@H](CC=C)Cc1ccc(F)cc1,u,-20%,u,-4%,21,29µM*
Cc1cccc(CN2C(=O)CN=C(c3ccccc3Cl)c3cc(Cl)ccc32)c1,23µM*,x,x,x,x,23µM*
CCc1ccc(-n2nc(C)c3c(C(=O)NCCc4ccc(OC)c(OC)c4)cc(C)nc32)cc1,18µM*,x,x,x,x,18µM*
Cc1nn(Cc2ccccc2Cl)c(C)c1C(=O)Nc1nnc(C2CC2)s1,u,u,10%,2.5µM*,0,-55%
c1ccc(P(c2ccccc2)c2ccccn2)cc1,5.2µM*,u,-7%,-16%,28,5.2µM*
COc1cc(-n2c(=S)[nH]c3ccccc3c2=O)c(Cl)cc1Cl,26µM*,u,3%,u,0,u
COC(=O)C1=C(c2ccccc2OCc2ccccc2)C[C@@H]2CC[C@H]1N2C(=O)NCc1cccc(C(F)(F)F)c1,16µM*,-17%,u,-10%,-9,u
Nc1nc(F)nc2c1ncn2[C@@H]1O[C@H](CO)[C@@H](O)[C@@H]1O,0.16µM*,u,0%,u,82,0.21µM*
Cc1noc(C(=O)Nc2sc3c(c2C#N)CCC3)c1Cl,u,-4%,6%,-13%,32,u
